Laboratory results: PubChem BioAssay (Tox21)
Values joined by “and” are separate entries in the source; they are usually repeats but may differ in a detail not shown here. Equal entries are not always repeated. Results filed as inconclusive are left out. Values without a mark were called inactive. Active and inactive are the calls of the source. Unless noted, calls come from the whole dose curve; as a rule, active = well fitted cell-killing curve with a large enough effect in the repeat runs; inconclusive = weak or mixed curves; inactive = no such curve, though single readings can be large or run the other way.

System: not listed separately
Experiment: qHTS assay for identifying genotoxic compounds that show differential cytotoxicity against isogenic chicken DT40 cell lines with known DNA damage response pathways - Rad54/Ku70 mutant cell line (AID 743015); note: nearly all actives have a fitted effect of over 60% in size; note: potency is the fitted concentration of half-maximal effect
Conditions: DT40 Rad54/Ku70 mutant viability, CellTiter-Glo, 40 h; series mostly up to 66.8 µM; activity change, negative = cytotoxicity: at the top concentration
% is set by controls: 0 for no effect and ±100 for the full control effect.

| SMILES | Potency | activity change, negative = cytotoxicity |
| --- | --- | --- |
| Oc1ccc(Cl)cc1C1CCCC1 | 27.3 µM (active) |  |
| CNC(=O)C[C@@H](N)C(=O)N[C@@H](C(=O)N[C@@H]1C(=O)N2[C@@H]1SC(C)(C)[C@@H]2C(=O)O)c1ccc(O)cc1 |  | 7.3% |
| N[C@@H](Cc1cnc[nH]1)C(=O)O |  | 11.7% |
| NS(=O)(=O)c1cc(Cl)c(Cl)c(S(N)(=O)=O)c1 |  | 5.43% [at 30.7 µM] |
| COC(=O)C(CN)c1c[nH]c2ccc(OC)cc12 (stereo unspecified) |  | 8.27% |
| C=C1C(=C/C=C2\CCC[C@]3(C)[C@@H]([C@H](C)CCCC(C)C)CC[C@@H]23)C[C@@H](O)C[C@@H]1O | 6.68 µM (active) |  |
| CN[C@H](CC(C)C)C(=O)N[C@H]1C(=O)N[C@@H](CC(N)=O)C(=O)N[C@H]2C(=O)N[C@H]3C(=O)N[C@H](C(=O)N[C@@H](C(=O)O)c4cc(O)cc(O)c4-c4cc3ccc4O)[C@H](O)c3ccc(c(Cl)c3)Oc3cc2cc(c3O[C@@H]2O[C@H](CO)[C@@H](O)[C@H](O)[C@H]2O[C@H]2C[C@](C)(N)C(O)[C@H](C)O2)Oc2ccc(cc2Cl)[C@H]1O (stereo partly specified) | inactive |  |
| O=C1c2c(O)cccc2[C@H]([C@@H]2O[C@H](CO)[C@@H](O)[C@H](O)[C@H]2O)c2cc(CO)cc(O)c21 | inactive |  |
| Nc1nc(NC2CC2)c2ncn([C@@H]3C=C[C@@H](CO)C3)c2n1 |  | -3.37% |
| Cc1cccc(C)c1NC(=O)C1CCCCN1C (stereo unspecified) |  | 5.27% |
| CC(=NCc1ccccc1)c1ccccc1O |  | -0.503% |
| CON=C1C[C@]2(C[C@@H]3C[C@@H](C/C=C(\C)C[C@@H](C)/C=C/C=C4\CO[C@@H]5[C@H](O)C(C)=C[C@@H](C(=O)O3)[C@]45O)O2)O[C@H](/C(C)=C/C(C)C)[C@H]1C | 10.6 µM (active) and 13.3 µM (active) |  |
| CC12CCC(C[N+](C)(CCC[N+](C)(C)C)C1)C2(C)C (stereo unspecified) |  | -0.244% |
| CSCCC(N)C(=O)O (stereo unspecified) |  | 7.18% |

System: not listed separately
Experiment: qHTS assay to identify small molecule antagonists of the androgen receptor (AR) signaling pathway - cell viability counter screen (AID 743033; note: nearly all actives have a fitted effect of over 45% in size)
Conditions: AR-bla HEK293 viability, CellTiter-Glo luminescence, 16 h; series mostly up to 58.5 µM; activity change, negative = cytotoxicity: at the top concentration

| SMILES | activity change, negative = cytotoxicity | Potency |
| --- | --- | --- |
| CCCOC(=O)c1ccccc1O | 4.45% |  |
| CO/N=C(\C(=O)N[C@@H]1C(=O)N2C(C(=O)O)=C(CSc3cnns3)CS[C@H]12)c1csc(N)n1 | 20% |  |
| C=C(Nc1ccc(OCC)cc1)Nc1ccc(OCC)cc1 |  | inactive |
| N[C@H](CO)C(=O)O | 12.1% |  |
| CC(C)(C)c1ccc2c(S(=O)(=O)O)c(C(C)(C)C)ccc2c1 |  | inactive |
| CCCCCN=C(N)N/N=C/c1c[nH]c2ccc(OC)cc12 | -22.5% |  |
| O=C1c2ccccc2C(=O)C1c1ccc(F)cc1 | -2.27% |  |
| CCN(CC)CCn1c(=O)c(Cc2ccc(OC)cc2)nc2ccccc21 | -25.5% |  |
| CN1[C@@H](CC(=O)c2ccccc2)CCC[C@H]1C[C@H](O)c1ccccc1 | 3.88% |  |
| CC[C@H]1OC(=O)C[C@@H](O)[C@H](C)[C@@H](O[C@@H]2O[C@H](C)[C@@H](O[C@H]3C[C@@](C)(O)[C@@H](O)[C@H](C)O3)[C@H](N(C)C)[C@H]2O)[C@@H](CC=O)C[C@@H](C)C(=O)/C=C/C(C)=C/[C@@H]1CO[C@@H]1O[C@H](C)[C@@H](O)[C@@H](OC)[C@H]1OC |  | inactive |
| N#Cc1c(N(CC(=O)O)CC(=O)O)sc(C(=O)O)c1CC(=O)O | -17% |  |
| CC(=O)Oc1cc(C(F)(F)F)ccc1C(=O)O | -0.972% [at 27 µM] |  |
| O=P(O)(O)CP(=O)(O)O | 4.81% |  |
| CCOc1ccc(NC(=S)Nc2ccc(OCC)cc2)cc1 | -7.27% |  |
| CNC(=O)C[C@@H](N)C(=O)N[C@@H](C(=O)N[C@@H]1C(=O)N2[C@@H]1SC(C)(C)[C@@H]2C(=O)O)c1ccc(O)cc1 | -8.18% |  |
| N[C@@H](Cc1cnc[nH]1)C(=O)O | 2.12% |  |
| COC(=O)C(CN)c1c[nH]c2ccc(OC)cc12 (stereo unspecified) | 7.54% |  |
| Nc1nc(NC2CC2)c2ncn([C@@H]3C=C[C@@H](CO)C3)c2n1 | 2.25% |  |
| Cc1ccc(C(C)(C)c2ccc(C)cc2)cc1 | 10.3% |  |
| CC(=O)OCC(=O)[C@@]1(O)CC[C@H]2[C@@H]3C[C@H](C)C4=CC(=O)C=C[C@]4(C)[C@H]3[C@@H](O)C[C@@]21C | 4.1% |  |
| CCCCCCCCCCCCCCCCCCOCC(COP(=O)([O-])OCC[N+](C)(C)C)OC (stereo unspecified) | -2.17% |  |
| CON=C1C[C@]2(C[C@@H]3C[C@@H](C/C=C(\C)C[C@@H](C)/C=C/C=C4\CO[C@@H]5[C@H](O)C(C)=C[C@@H](C(=O)O3)[C@]45O)O2)O[C@H](/C(C)=C/C(C)C)[C@H]1C |  | inactive |

Molecular target: Androgen receptor (Homo sapiens) (UniProt P10275)
Sequence (P10275 whole entry, looked up): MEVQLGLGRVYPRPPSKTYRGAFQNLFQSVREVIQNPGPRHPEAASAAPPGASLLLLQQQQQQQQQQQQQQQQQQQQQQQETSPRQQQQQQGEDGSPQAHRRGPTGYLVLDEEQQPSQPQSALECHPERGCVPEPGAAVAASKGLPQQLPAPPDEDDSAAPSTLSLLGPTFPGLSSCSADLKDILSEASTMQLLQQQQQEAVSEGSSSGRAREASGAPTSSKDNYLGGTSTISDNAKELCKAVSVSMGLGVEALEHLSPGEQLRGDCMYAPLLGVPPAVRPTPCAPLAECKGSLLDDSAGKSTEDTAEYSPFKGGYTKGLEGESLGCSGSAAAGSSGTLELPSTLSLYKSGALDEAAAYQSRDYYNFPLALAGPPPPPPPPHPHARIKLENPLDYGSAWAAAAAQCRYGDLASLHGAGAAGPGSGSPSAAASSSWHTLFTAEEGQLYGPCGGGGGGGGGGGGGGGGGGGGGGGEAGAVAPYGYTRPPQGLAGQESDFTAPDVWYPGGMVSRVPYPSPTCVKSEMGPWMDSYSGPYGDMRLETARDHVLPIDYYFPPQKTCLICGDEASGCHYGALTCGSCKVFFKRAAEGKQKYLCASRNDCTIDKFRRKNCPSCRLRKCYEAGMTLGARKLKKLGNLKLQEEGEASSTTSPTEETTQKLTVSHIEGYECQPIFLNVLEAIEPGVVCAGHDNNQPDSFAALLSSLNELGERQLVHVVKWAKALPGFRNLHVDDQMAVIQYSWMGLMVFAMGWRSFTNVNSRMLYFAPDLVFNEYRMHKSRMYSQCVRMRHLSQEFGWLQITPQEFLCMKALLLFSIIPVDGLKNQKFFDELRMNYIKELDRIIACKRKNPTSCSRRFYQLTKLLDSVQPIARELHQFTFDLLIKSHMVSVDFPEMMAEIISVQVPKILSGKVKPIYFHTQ
Experiment: qHTS assay to identify small molecule antagonists of the androgen receptor (AR) signaling pathway (AID 743035; active = well fitted inhibition curve with a large enough effect in the signal ratio in the repeat runs, not every such curve was filed as active; the % refers to the signal ratio; note: potency is the fitted concentration of half-maximal effect)
Conditions: HEK293 AR-UAS-bla, R1881-stimulated, beta-lactamase FRET, 16 h; series mostly up to 58.5 µM; activity change, negative = inhibition: at the top concentration
Procedure, shortened: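 Reporter HEK293 cells were exposed to compounds and R1881 overnight (16 h, 37C); beta-lactamase activity was then quantified by FRET fluorescence.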

| SMILES | activity change, negative = inhibition [%] | Potency |
| --- | --- | --- |
| O=C1c2ccccc2C(=O)C1c1ccc(F)cc1 | -12.4 |  |
| CCN(CC)CCn1c(=O)c(Cc2ccc(OC)cc2)nc2ccccc21 | 3.35 |  |
| O=P(O)(O)CP(=O)(O)O | 10.2 |  |
| N[C@@H](Cc1cnc[nH]1)C(=O)O | -3.48 |  |
| CON=C1C[C@]2(C[C@@H]3C[C@@H](C/C=C(\C)C[C@@H](C)/C=C/C=C4\CO[C@@H]5[C@H](O)C(C)=C[C@@H](C(=O)O3)[C@]45O)O2)O[C@H](/C(C)=C/C(C)C)[C@H]1C |  | 7.56 µM (active) |

Molecular target: Androgen receptor (Homo sapiens) (UniProt P10275)
Experiment: qHTS assay to identify small molecule agonists of the androgen receptor (AR) signaling pathway (AID 743036; active = well fitted activation curve with a large enough effect in the signal ratio in the repeat runs, with a control signal flat, not every such curve was filed as active; the % refers to the signal ratio)
Conditions: HEK293 AR-UAS-bla GripTite, beta-lactamase FRET ratio, 16 h; series mostly up to 62.4 µM; activation: at the top concentration
Procedure, shortened: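 Reporter line: GeneBLAzer AR-UAS-bla-GripTite (HEK293). Steps: plate cells, 4 h rest, add compounds, 16 h at 37C, add LiveBLAzer B/G substrate, 2 h at RT, read fluorescence.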

| SMILES | activation [%] |
| --- | --- |
| CO/N=C(\C(=O)N[C@@H]1C(=O)N2C(C(=O)O)=C(CSc3cnns3)CS[C@H]12)c1csc(N)n1 | 14.6 |
| O=C1c2ccccc2C(=O)C1c1ccc(F)cc1 | -6.79 |
| CCN(CC)CCn1c(=O)c(Cc2ccc(OC)cc2)nc2ccccc21 | -3.42 |
| O=P(O)(O)CP(=O)(O)O | 20.4 |
| N[C@@H](Cc1cnc[nH]1)C(=O)O | -0.618 |
